JMJD2A Tudor: inhibitors of human JMJD2A Tudor domain. AlphaScreen JMJD2A-Tudor / H3K4me3 peptide binding. Potency, µM (highest dose often 114 µM), actives largely listed as inhibitors. 390,000 compounds, 4.4% hits. O75164; note: nearly all actives have a fitted effect of over 50% in size
BAZ2B block: BAZ2B (human) inhibition | Potency, µM (top dose mostly 114 µM), usual class: inhibitors | 360,000 compounds, 4.4% hits | AID 504333 | AlphaScreen BAZ2B-H3K14Ac peptide displacement; note: nearly all actives have a fitted effect of over 60% in size
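BAZ2B (50 nM) with biotin-H3(5-23)K14Ac peptide (50 nM) in PBS pH 7.4, 0.01% Tween-20, preformed 30 min, then compound 30 min at room temperature; top concentration 110uM. AlphaScreen streptavidin donor/nickel chelate acceptor beads (10 ug/mL final), 20 min dark, signal read.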
G9a inh: blocks human histone lysine methyltransferase G9a; 350,000 compounds, 8.8% hits; AID 504332; Q96KQ7; Potency, µM (titrated, usually from 102 µM), most hits filed as inhibitors; G9a H3K9 monomethylation, AlphaScreen, 2 h; note: nearly all actives have a fitted effect of over 75% in size
Target sequence (Q96KQ7 913-1193 limits assumed): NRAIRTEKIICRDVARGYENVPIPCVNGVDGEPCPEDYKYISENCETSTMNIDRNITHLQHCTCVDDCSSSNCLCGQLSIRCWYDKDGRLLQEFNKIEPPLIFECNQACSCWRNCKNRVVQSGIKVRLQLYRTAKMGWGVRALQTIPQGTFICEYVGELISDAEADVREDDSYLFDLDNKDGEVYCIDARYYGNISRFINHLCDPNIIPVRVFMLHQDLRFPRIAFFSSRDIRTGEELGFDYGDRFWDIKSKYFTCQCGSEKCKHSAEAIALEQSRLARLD
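Readings reflect AlphaScreen signal from monomethyl-H3K9 antibody detection. HMT at 20 nM; substrate b-H3K9 500 nM; cofactor SAM 20 uM; 2 h RT reaction; compounds tested as titrations in qHTS with 15 min preincubation.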
ALOX12 inh: ALOX12 (human) lipoxygenase inhibition | purified 12hLO, xylenol orange hydroperoxide absorbance | Potency, µM (highest dose often 108 µM), usual class: inhibitors | P18054 | AID 1671190 | 580,000 compounds, 1.1% hits
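Hydroperoxide product was detected by ferrous iron/xylenol orange as the 573 to 405 nm absorbance ratio. Arachidonic acid at 40 uM (final) was turned over for 30 min at room temperature by 150 nM human 12hLO, pH 7.0 Hepes buffer, after 15 min compound preincubation.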
PLK1 PBD inh: inhibitors of human PLK1 polo-box domain binding; P53350; Plk1 PBD binding of FITC phosphopeptide, fluorescence polarization; Potency, µM, hits mostly inhibitors; 360,000 compounds, 2.8% hits; note: series mostly up to about 57 µM; nearly all actives have a fitted effect of over 65% in size
HP1b binding inh: inhibitors of HP1-beta chromodomain binding to methylated histone tails. P83916. AlphaScreen HP1-beta / biotin-H3K9me3 peptide binding. Potency, µM (series often up to 114 µM), most hits filed as inhibitors. 390,000 compounds, 0.56% hits; note: nearly all actives have a fitted effect of over 70% in size
Target sequence (P83916 whole entry, looked up): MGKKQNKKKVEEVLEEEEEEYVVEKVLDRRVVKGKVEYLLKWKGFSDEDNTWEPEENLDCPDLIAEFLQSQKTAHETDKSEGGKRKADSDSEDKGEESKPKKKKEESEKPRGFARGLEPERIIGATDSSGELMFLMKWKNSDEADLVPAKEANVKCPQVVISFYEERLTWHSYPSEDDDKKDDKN
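AlphaScreen: HP1-beta (50 nM) preformed 30 min with biotin-H3(1-18)K9me3 peptide (50 nM) in PBS pH 7.4, 0.01% Tween-20. Compound added for 30 min at RT, then streptavidin donor/nickel chelate acceptor beads (10 ug/mL) for 30 min.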
Numbers stand for hits; i = inactive; ? = inconclusive; nt = no result shown; ! = a repeat was not active; [ ] = another dose, or the depositor's remark. Compounds with a hit are over-represented: about 9% of the library has one in this group of screens. Calls come from the whole dose curve; as a rule, active = well fitted curve in the direction sought with a large enough effect; inconclusive = small, poorly fitted or top-dose-only effect, or another doubt; inactive = no such curve, though single readings can be large; an effect the other way counts as inactive or inconclusive.

SMILES	JMJD2A Tudor	BAZ2B block	G9a inh	ALOX12 inh	PLK1 PBD inh	HP1b binding inh
COC(=O)C1=C(C)N(Cc2ccc(Br)cc2)C(=S)NC1c1ccccc1 (stereo not given)	nt	nt	nt	39.8µM	nt	nt
Cc1ccc2[nH]c(=O)c(CN(Cc3cccs3)S(=O)(=O)c3ccc4c(c3)OCCO4)cc2c1	i	i	1µM	i	i	i
c1ccc2c(-c3nc4ccccc4[nH]3)cccc2c1	nt	nt	nt	i	i	nt
COc1cccc(Cc2nc3ccccc3nc2SCC(=O)N2CCN(c3ccccc3)CC2)c1	i	i	i	i	nt	i
Cc1ccc(NC(=O)Cn2cc(S(=O)(=O)Cc3ccc(F)cc3)c3ccccc32)cc1Cl	56.2µM	50.1µM	i	10µM	nt	i
O=C(CCCN1C(=O)/C(=C\c2cccs2)SC1=S)Nc1ccc(O)cc1	i	i	i	?	i	i
CCOC(=O)c1c(-c2ccc(C)o2)csc1NC(=O)CSc1nncs1	56µM	i	10µM	i	?	?
Clc1ccccc1OCCn1cnc2ccccc21	i	i	i[12.7 µM]	i	i	i
CCN(CC)c1ccc(NC(=O)CN2CCN(CC(=O)Nc3ccc(OC)cc3)CC2)cc1	i	i	11µM	i	i	i
CC(C)c1ccc(/C=C2\SC(=S)N(CCC(=O)N3CCCCC3CCO)C2=O)cc1 (stereo not given)	13µM	?	45µM	i	i	i
Cc1ccc2sc(N(CCCN(C)C)C(=O)c3ccc(S(=O)(=O)N(C)C)cc3)nc2c1C	i	nt	?	i	i	i
CCCCOc1ccc(C(=O)Nc2cccc(C)n2)cc1	i	i	i[2.33 µM]	i	i	i
COc1ccc(NC(=O)CSc2ccc(-c3cccs3)nn2)cc1	i	i	10µM	i	nt	i
Nc1c([N+](=O)[O-])c(=O)sc2ccccc12	i	i	i	i	i	i
Cc1ccc(O)c(Nc2c3ccccc3nc3ccccc23)c1	?	35.5µM	?	i	i	?
COc1cccc(C(=Cc2ccc([N+](=O)[O-])cc2)C(=O)O)c1	nt	nt	nt	i	i	nt
Cc1ccc(C(=O)N2CCN(c3ccc([N+](=O)[O-])cc3-n3cccc3)CC2)cc1	?	?	28.2µM	i	i	?
O=C(COc1ccccc1)OCC(=O)N1CCCc2ccccc21	i	i	i[0.501 µM]	i	i	i
Cc1ccc(-c2csc(-c3cc4c([nH]c3=O)CC(c3ccccc3)CC4=O)n2)cc1 (stereo not given)	89µM	79µM	2.5µM	?	nt	i
CSc1cc(/C=N/O)c(SC)s1	i	i	i	i	i	i
O=C(Nc1ccc2oc(-c3cccc(F)c3)nc2c1)c1cccc([N+](=O)[O-])c1	nt	nt	nt	i	nt	nt
CN(C(=O)CCc1nnc(-c2ccc(-c3ccccc3)cc2)o1)C1CCOCC1	i	i	i	i	i	i
CCc1cc2c(cc3c(=O)n(CC(=O)N4CCN(C)CC4)ncn32)s1	?	i	nt	i	21µM	i
CCn1c(SCC(=O)c2ccccc2)nc2c(c1=O)SC(C)C2 (stereo not given)	i	i	i	i	i	i
COc1ccc(-c2csc(Nc3ccc(S(=O)(=O)Nc4cc(C)on4)cc3)n2)cc1C	?	50.1µM	39.8µM	?	?	i
SMILES	JMJD2A Tudor	BAZ2B block	G9a inh	ALOX12 inh	PLK1 PBD inh	HP1b binding inh
Cc1cc(C)n(CC(C)NC(=O)c2cc(COc3c(F)cccc3F)on2)n1 (stereo not given)	?	i	nt	i	19µM	i
Cc1cc(C)cc(Nc2cc(C(=O)NC3CCCCC3)c3ccccc3n2)c1	i	nt	i	i	nt	i
C/C(=N\NC(=O)c1cc(-c2ccccc2C)nc2ccccc12)c1cccnc1	i	i	i	i	i	i
O=C(c1ccc(Cn2cc(Cl)cn2)o1)N1CCN(Cc2ccc3c(c2)OCO3)CC1	i	?	44.7µM	nt	i	i
COc1ccc(NC(=O)c2ccccc2O)c(OC)c1	i	i	i	i	i	i
COc1ccccc1Nc1nc(N)nc(CSc2nc(C)cc(C)n2)n1	i	i	i	i	i	i
CC(=O)C1C(=O)c2c(cccc2[N+](=O)[O-])C1=Nc1ccc(S(N)(=O)=O)cc1 (stereo not given)	?	?	40µM	?	?	i
O=C(Nn1c(-c2ccncc2)nc2ccccc2c1=O)c1ccccc1Br	i	i	50µM	i	i	i
COCC(=O)N1CCC2(CCCN(Cc3ccc(C#N)cc3)C2)CC1	nt	nt	i[12.7 µM]	i	nt	nt
CCOC(=O)N1CCC(NCCNC(=O)c2ccccc2)CC1	2.2µM!	45µM!	i[0.501 µM]	i	i	i
COc1ccc2c(c1)NC1(O)c3ccccc3C(=O)C21O (stereo not given)	i	i	i	i	i	i
CC1CCN(c2[nH]c(=S)c(C#N)c3c2CCCC3)CC1	i	i	32µM	i	?	i
Cc1ccc(OCC(=O)N2CCCC(CCC(=O)N(C)CCc3ccccn3)C2)cc1 (stereo not given)	i	i	i[0.501 µM]	i	i	i
Cc1nccn1CCc1n[nH]c(=S)n1Cc1ccccc1	40µM	i	2µM	i	i	i
Cc1cc(C(=O)COc2nncc3ccccc23)c(C)n1C	i	i	79µM	i	i	i
Cc1cn2nnc(C(=O)N3CCC(C(=O)Nc4cccc(Cl)c4)CC3)c2c(=O)[nH]1	nt	nt	nt	i	nt	nt
COc1ccccc1CN1CCC(N2CCCCCC2=O)CC1	nt	nt	nt	i	nt	nt
O=S(=O)(Nc1ccc(Cc2ccncc2)cc1)c1ccc(Cl)cc1	i	i	nt	?	i	i
c1ccc(-c2csc(N3CCOCC3)n2)cc1	i	i	i[12.7 µM]	i	i	i
Cc1ccc(SCC(=O)c2ccc(CC(=O)O)s2)cc1	?	50µM	nt	i	?	i
Cc1ccc(C(=O)O)cc1-n1c(C)cc(C=O)c1C	i	79.4µM	?	?	i	i
COc1cc(NC(=O)CCS(=O)(=O)c2nc(-c3ccc4c(c3)OCO4)cc(C(F)(F)F)n2)cc(OC)c1OC	i	i	?	i	nt	i
CCn1c(C(C)NS(=O)(=O)c2ccc(Cl)cc2)n[nH]c1=S (stereo not given)	20µM	i	nt	?	i	i
O=C(C1CCCCC1)N1CCC2(CC1)NC(=O)N(c1cccc(F)c1)N2	nt	nt	nt	1.4µM	nt	nt
CN(C)CCNC(=O)c1ccc2c(c1)NC(=O)c1ccccc1S2	i	i	45µM	i	i	i
SMILES	JMJD2A Tudor	BAZ2B block	G9a inh	ALOX12 inh	PLK1 PBD inh	HP1b binding inh
Cc1ccc(S(=O)(=O)N2[C@@H](c3cccc(Cl)c3)C(C(=O)O)=CC[C@H]2c2ccc(C(C)C)cc2)cc1	?	?	i[2.33 µM]	?	21µM	i
O=C(COc1ccccc1C(=O)O)Nc1cccc2ccccc12	i	nt	nt	i	i	i
COC(=O)C1=C(C)NC(=O)NC1c1ccc(OC)cc1 (stereo not given)	nt	nt	nt	i	nt	nt
COc1ccc(CNC[C@@H](CCCCN(C)Cc2ccc(OC)cc2)N2C[C@H](c3ccccc3)N(CCc3ccc(Cl)c(Cl)c3)C(=O)C2=O)cc1	40µM	?	?	nt	i	i
c1ccc(N/N=C(\Cc2ncc[nH]2)c2ccccc2)cc1	i	?	2.8µM	?	i	?
Cc1cccc(NC(=O)CSc2cn[nH]n2)c1	i	i	40µM	i	i	i
O=C(Nc1nc2ccc(SC(F)F)cc2s1)c1ccc2c(c1)S(=O)(=O)c1ccccc1C2=O	nt	i	i	nt	nt	nt
Cc1cccc(NC(=O)CNC(=O)CCc2nc3sc4c(c3c(=O)[nH]2)CCCC4)c1C	40µM	40µM	50µM	10µM	?	?
CCOc1ccc(Nc2nc(N)c([N+](=O)[O-])c(N3CCN(C)CC3)n2)cc1	i	?	79µM	i	i	i
Cc1cc2c(cc1C)C(=O)NC(C)(C)C2	i	?	i	i	i	i
C/C(CC(C)(C)c1ccccc1)=N\NS(=O)(=O)c1ccccc1	i	i	25µM	i	i	i

Bioassay records deposited in PubChem by National Center for Advancing Translational Sciences (NCATS).
